Test results taken from the supplement of paper PMC4466140.

Target: AgAbp1
Experiment: SPOT peptide array binding signal intensity (averaged, normalized) (arbitrary units (background-subtracted, floor 0; scale differs between SH3 domains)); higher = stronger binding of the SH3 domain to the peptide
In short: (§1)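 GST-SH3 fusions from four yeast species, purified on glutathione Sepharose, were incubated at 10 μg/ml overnight at 4°C on membranes of synthetic 15-mer peptides in which cysteines were replaced with serines. Binding signal is the normalized, background-subtracted spot intensity averaged over replicates, in domain-specific arbitrary units.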

Row | Binder | SPOT peptide array binding signal intensity
1 | NTMKKRPAPPSLPSL | 93

Target: AgBbc1
Experiment: as above
In short: as §1

Row | Binder | SPOT peptide array binding signal intensity
2 | NTMKKRPAPPSLPSL | 21

Target: AgBem1-D1
Experiment: as above
In short: as §1

Row | Binder | SPOT peptide array binding signal intensity
3 | NTMKKRPAPPSLPSL | 405

Target: AgBzz1-D1
Experiment: as above
In short: as §1

Row | Binder | SPOT peptide array binding signal intensity
4 | NTMKKRPAPPSLPSL | 152

Target: AgBzz1-D2
Experiment: as above
In short: as §1

Row | Binder | SPOT peptide array binding signal intensity
5 | NTMKKRPAPPSLPSL | 240

Target: AgCyk3
Experiment: as above
In short: as §1

Row | Binder | SPOT peptide array binding signal intensity
6 | NTMKKRPAPPSLPSL | ≤ 0

Target: AgFus1
Experiment: as above
In short: as §1

Row | Binder | SPOT peptide array binding signal intensity
7 | NTMKKRPAPPSLPSL | 375

Target: AgHof1
Experiment: as above
In short: as §1

Row | Binder | SPOT peptide array binding signal intensity
8 | NTMKKRPAPPSLPSL | 286

Target: AgHse1
Experiment: as above
In short: as §1

Row | Binder | SPOT peptide array binding signal intensity
9 | NTMKKRPAPPSLPSL | 641

Target: AgLsb1
Experiment: as above
In short: as §1

Row | Binder | SPOT peptide array binding signal intensity
10 | NTMKKRPAPPSLPSL | 15.5

Target: AgLsb4
Experiment: as above
In short: as §1

Row | Binder | SPOT peptide array binding signal intensity
11 | NTMKKRPAPPSLPSL | 61.5

Target: AgMyo5
Experiment: as above
In short: as §1

Row | Binder | SPOT peptide array binding signal intensity
12 | NTMKKRPAPPSLPSL | 66.5

Target: AgNbp2
Experiment: as above
In short: as §1

Row | Binder | SPOT peptide array binding signal intensity
13 | NTMKKRPAPPSLPSL | 384

Target: AgRvs167
Experiment: as above
In short: as §1

Row | Binder | SPOT peptide array binding signal intensity
14 | NTMKKRPAPPSLPSL | 3.33

Target: AgSho1
Experiment: as above
In short: as §1

Row | Binder | SPOT peptide array binding signal intensity
15 | NTMKKRPAPPSLPSL | 496

Target: AgSla1-D1-D2
Experiment: as above
In short: as §1

Row | Binder | SPOT peptide array binding signal intensity
16 | NTMKKRPAPPSLPSL | 114

Target: AgSla1-D3
Experiment: as above
In short: as §1

Row | Binder | SPOT peptide array binding signal intensity
17 | NTMKKRPAPPSLPSL | 59.8

Target: CaAbp1-D1
Experiment: as above
In short: as §1

Row | Binder | SPOT peptide array binding signal intensity
18 | NTMKKRPAPPSLPSL | 1570

Target: CaAbp1-D2
Experiment: as above
In short: as §1

Row | Binder | SPOT peptide array binding signal intensity
19 | NTMKKRPAPPSLPSL | 892

Target: CaBbc1
Experiment: as above
In short: as §1

Row | Binder | SPOT peptide array binding signal intensity
20 | NTMKKRPAPPSLPSL | 151

Target: CaBem1-D1
Experiment: as above
In short: as §1

Row | Binder | SPOT peptide array binding signal intensity
21 | NTMKKRPAPPSLPSL | 279

Target: CaBzz1-D1
Experiment: as above
In short: as §1

Row | Binder | SPOT peptide array binding signal intensity
22 | NTMKKRPAPPSLPSL | 2650

Target: CaBzz1-D2
Experiment: as above
In short: as §1

Row | Binder | SPOT peptide array binding signal intensity
23 | NTMKKRPAPPSLPSL | 952

Target: CaCyk3
Experiment: as above
In short: as §1

Row | Binder | SPOT peptide array binding signal intensity
24 | NTMKKRPAPPSLPSL | 13.5

Target: CaFus1
Experiment: as above
In short: as §1

Row | Binder | SPOT peptide array binding signal intensity
25 | NTMKKRPAPPSLPSL | 1380

Target: CaHof1
Experiment: as above
In short: as §1

Row | Binder | SPOT peptide array binding signal intensity
26 | NTMKKRPAPPSLPSL | 0.5

Target: CaHse1
Experiment: as above
In short: as §1

Row | Binder | SPOT peptide array binding signal intensity
27 | NTMKKRPAPPSLPSL | 262

Target: CaLsb1
Experiment: as above
In short: as §1

Row | Binder | SPOT peptide array binding signal intensity
28 | NTMKKRPAPPSLPSL | 6

Target: CaLsb4
Experiment: as above
In short: as §1

Row | Binder | SPOT peptide array binding signal intensity
29 | NTMKKRPAPPSLPSL | 589

Target: CaMyo5
Experiment: as above
In short: as §1

Row | Binder | SPOT peptide array binding signal intensity
30 | NTMKKRPAPPSLPSL | 137

Target: CaNbp2
Experiment: as above
In short: as §1

Row | Binder | SPOT peptide array binding signal intensity
31 | NTMKKRPAPPSLPSL | 1280

Target: CaRvs167
Experiment: as above
In short: as §1

Row | Binder | SPOT peptide array binding signal intensity
32 | NTMKKRPAPPSLPSL | 89

Target: CaRvs167-3
Experiment: as above
In short: as §1

Row | Binder | SPOT peptide array binding signal intensity
33 | NTMKKRPAPPSLPSL | 1.25

Target: CaSho1
Experiment: as above
In short: as §1

Row | Binder | SPOT peptide array binding signal intensity
34 | NTMKKRPAPPSLPSL | 1700

Target: CaSla1-D1-D2
Experiment: as above
In short: as §1

Row | Binder | SPOT peptide array binding signal intensity
35 | NTMKKRPAPPSLPSL | 648

Target: CaSla1-D3
Experiment: as above
In short: as §1

Row | Binder | SPOT peptide array binding signal intensity
36 | NTMKKRPAPPSLPSL | 246

Target: ScAbp1
Experiment: as above
In short: as §1

Row | Binder | SPOT peptide array binding signal intensity
37 | NTMKKRPAPPSLPSL | 30
